# Source: PubChem (several laboratories)
# DAGLB inh – DAGLB lipase inhibitors, primary screen, biochemical, fluorescence, HTS; 340,000 compounds, 0.059% hits; HEK293T DAGLB membrane lysate, EnzChek fluorogenic substrate; inhibition, % at 5.17 µM; in the data active = inhibition above about 34%;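 note: 0% = enzyme with vehicle and 100% = wells lacking enzyme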
# Target sequence (Q8NCG7 whole entry, looked up): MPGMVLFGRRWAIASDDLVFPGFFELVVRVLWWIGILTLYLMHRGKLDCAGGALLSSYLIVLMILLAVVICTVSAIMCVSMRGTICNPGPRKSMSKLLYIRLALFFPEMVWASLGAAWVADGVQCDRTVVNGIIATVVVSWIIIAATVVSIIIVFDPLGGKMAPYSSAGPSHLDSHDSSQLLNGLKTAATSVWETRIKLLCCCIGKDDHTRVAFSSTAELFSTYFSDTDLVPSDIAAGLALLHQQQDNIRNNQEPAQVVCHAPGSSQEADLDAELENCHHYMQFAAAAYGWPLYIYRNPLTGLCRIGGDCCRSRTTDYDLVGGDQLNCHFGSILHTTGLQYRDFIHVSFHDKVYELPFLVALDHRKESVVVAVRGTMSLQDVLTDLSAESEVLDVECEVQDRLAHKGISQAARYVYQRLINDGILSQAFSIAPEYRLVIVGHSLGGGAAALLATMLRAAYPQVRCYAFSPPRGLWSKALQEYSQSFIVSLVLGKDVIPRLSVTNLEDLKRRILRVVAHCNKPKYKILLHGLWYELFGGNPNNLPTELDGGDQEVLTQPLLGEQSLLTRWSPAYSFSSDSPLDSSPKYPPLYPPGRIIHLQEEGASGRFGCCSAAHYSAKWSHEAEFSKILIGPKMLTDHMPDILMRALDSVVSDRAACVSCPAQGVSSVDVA
# rCAG binder – binders of r(CAG) RNA repeats, primary screen, biochemical, fluorescence; inhibition, % at 3 µM; 370,000 compounds, 1.3% hits; r(CAG) RNA repeat, TO-PRO-1 dye displacement fluorescence;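 active = inhibition above the plate cutoff, the mean of all test compounds on that plate plus 3 SD, cut at about 35% in these data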;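 note: 0% = DMSO alone and 100% = 100 µM mitoxantrone as full dye displacement; higher means more dye released from RNA so lower well fluorescence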
# MsrA act – bovine MsrA enzyme activators, primary screen, biochemical, absorbance, HTS | purified bovine MsrA, absorbance read-out | activation, % at 10.6 µM | 360,000 compounds, 0.3% hits | AID 602163, 2012; in the data active = activation above about 7.5%;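 note: 0% = vehicle and 100% = reference activator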
# NadD inh – inhibitors of S. aureus NadD, primary screen, biochemical, colorimetric, uHTS; inhibition, % at 20 µM; Nicotinate-nucleotide adenylyltransferase NadD (Staphylococcus aureus N315); 360,000 compounds, 0.78% hits; purified NadD enzyme, colorimetric absorbance read-out; AID 602399, 2012; in the data active = inhibition above about 26%
# DSG3 Ab inh – inhibitors of pemphigus antibody binding to DSG3, primary screen, biochemical, bead-based, flow cytometry, scFv-GFP; 310,000 compounds, 0.48% hits; binding (percent of control), % at 10 µM; DSG3-coupled beads, scFv-anti-DSG3-GFP binding; hits give low values; Desmoglein-3 (Homo sapiens), P32926;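 active = binding more than 3 SD below its plate's average and above zero; inconclusive = below that plate limit but binding exactly zero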;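 note: hits lower antibody fragment binding to DSG3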
# MsrA inh – bovine MsrA enzyme inhibitors, primary screen, biochemical, absorbance, HTS; Methionine sulfoxide reductase A (Bos taurus); purified bovine MsrA, absorbance read-out; 360,000 compounds, 0.75% hits; inhibition, % at 15.5 µM; in the data active = inhibition above about 4.5%;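 note: 0% = vehicle wells with enzyme and 100% = reference inhibitor wells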
# * marks the source's active call; other numbers are inactive results; ? = inconclusive; . = not tested or not shown. Sampled rows, rich in hits. Any-hit rate of the full collection: about 3.2%.
SMILES,DAGLB inh,rCAG binder,MsrA act,NadD inh,DSG3 Ab inh,MsrA inh
Cc1ccc2nc3c(cc2c1)c(NS(=O)(=O)c1ccccc1)nn3CC(C)C,-1,4,1,4,83*,0
Cc1cc(-c2csc(NC(=O)c3ccc(=O)[nH]c3)n2)c(C)n1Cc1ccco1,3,29,-4,67*,82*,0
Cn1c(=O)cc(OCC(=O)N2CCN(c3ccccc3Cl)CC2)c2ccccc21,.,1,.,.,.,.
CC1=Nc2ccccc2/C1=C/c1sc(=S)n(-c2cccc(C(=O)O)c2)c1O,-2,72*,-14,12,101,2
Cc1ccc(C(=O)CCC(=O)OCC(=O)N(C)c2c(N)n(Cc3ccccc3)c(=O)[nH]c2=O)cc1,3,0,-2,-2,103,-1
COC(=O)Cc1cc(=O)n(-c2nc3ccccc3[nH]2)[nH]1,1,42*,-9,-4,96,0
Cn1c(SC/C=C/c2ccccc2)nnc1-c1cccnc1,.,4,.,.,.,.
COC(=O)[C@H](CC(C)C)N(CCCc1cn(Cc2ccc(C)cc2)nn1)S(=O)(=O)c1ccc(F)cc1Br,.,-1,.,.,.,.
COC(=O)C1CN(Cc2cn(CCOC(C)=O)nn2)CCS(=O)(=O)N1Cc1ccccc1 (stereo not drawn),.,1,.,.,.,.
COc1ccc2sc(N(CCCN(C)C)C(=O)c3ccc(S(=O)(=O)N4CCCc5ccccc54)cc3)nc2c1,1,3,-1,11,112,0
Cc1ccc(NC(=O)CSc2nnc(-c3cccnc3)n2Cc2ccco2)cc1C,.,5,.,.,.,.
CCCCCCCCN1C(=O)[C@@H](CC(=O)NCc2ccccc2)C[C@@]2(C(=O)OC)C1=C[C@H](COCc1ccccc1)O[C@@H]2C,.,8,.,.,.,.
O=[N+]([O-])c1ccc(/C=N/NC2=NS(=O)(=O)c3ccccc32)cc1,2,2,-4,-2,110,2
Cc1ccc2nc(/C(C#N)=C\c3cc(C)n(-c4cccc([N+](=O)[O-])c4)c3C)[nH]c2c1,2,25,-5,29*,83,2
Cc1ccccc1C(=O)Nc1ccc(C(=O)N/N=C/c2ccc(O)c(Br)c2)cc1,3,14,-4,21,98,4.6*
CN(Cc1cn(Cc2ccccc2)nn1)S(=O)(=O)c1ccccc1Br,.,-1,.,.,.,.
O=C1CC(=C(c2ccccc2)c2ccccc2)C(=O)N1CCCN1CCN(c2cccc(Cl)c2)CC1,-12,6,4,2,104,1
Cc1nc2scc(-c3ccccc3)c2c(=O)n1N,0,3,-3,0,105,1
N#Cc1sc2nc(C3CC3)cc(-c3ccccc3)c2c1N,-2,2,-3,4,103,1
Clc1ccccc1-c1nnc(-c2ccc3c(c2)OCO3)o1,-23,-1,0,-4,79*,1
Cc1nc2sc(C(=O)NCc3ccncc3)c(N)c2c(C)c1Cl,.,4,.,.,.,.
CCn1cnc2c([N+](=O)[O-])c(NS(=O)(=O)c3ccc(C)cc3)ccc21,2,1,12*,-6,103,0
COc1ccccc1/C=C1\S/C(=N/NC(=O)c2cccc(Br)c2)NC1=O,18,31,-2,38*,.,2
COc1ccc(NS(=O)(=O)c2ccc(O)c(C(=O)OCC(=O)NC(C)C3CC4CCC3C4)c2)cc1 (stereo not drawn),-1,6,-9,-2,.,0
O=C(N/N=C/c1ccc(Sc2ccccn2)o1)c1cc2ccccc2cc1O,6,.,-3,62*,101,.
COC(=O)c1c(NC(=O)c2ccccc2N(C)S(=O)(=O)c2ccccc2)sc2c1CCCC2,-4,7,1,11,103,0
